Among the data in paper PMC7819943, “Rice protein-binding microarrays: a tool to detect cis-acting elements near promoter regions in rice” are binding signal values, retold here.

Over roughly 68,000 sequences, “fluorescence intensity (a.u.)” has its median near 9,100; the highest 2% begin near 16,000. The full list was thinned out, with the highest values kept by preference.

Chain of OsWRKY34 (Q0JBA9 entry or part of it): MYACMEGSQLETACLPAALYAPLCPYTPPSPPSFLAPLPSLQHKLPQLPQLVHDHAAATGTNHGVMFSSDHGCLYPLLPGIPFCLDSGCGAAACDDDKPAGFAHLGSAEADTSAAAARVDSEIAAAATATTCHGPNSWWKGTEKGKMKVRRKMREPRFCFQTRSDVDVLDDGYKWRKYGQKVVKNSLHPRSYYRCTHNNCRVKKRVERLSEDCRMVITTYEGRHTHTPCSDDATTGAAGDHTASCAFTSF

The target of the assay is OsWRKY34 (Oryza sativa, UniProt Q0JBA9 1-250). The assay can be described thus: protein-binding microarray (RPBM); PBS, 2% BSA, 51.3 ng/ul salmon testes DNA, 50 uM zinc acetate, 200 nM TF, 25 C, 1 h; high values mean tight binding. The settings on record: protein: recombinant; tags: N-terminal polyhistidine and DsRed monomer fusion (pET32a); label: CyDye5-dUTP incorporated in the synthesized complementary strand; 3' TTTTT single-stranded linker to array surface; dsDNA, one strand shown. In outline:
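Transcription factors were each fused at the N-terminus to a polyhistidine tag plus DsRed and expressed in E. coli BL21-CodonPlus before Ni–NTA purification. Binding to a double-stranded custom Agilent array was carried out with 200 nM protein at 25 °C for 1 h in PBS, 2% BSA, salmon testes DNA and 50 µM zinc acetate. The binding signal is per-feature fluorescence intensity, in arbitrary units, on an Axon 4000B scanner.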
As for “TAGATAGGGGATGTATAGGACAAGAGAGAACACATGCATTCGGAGTCACCTAGTGCAG”, the binding signal is 8690 fluorescence intensity (a.u.).

Take “CTCTTAGCAATGCTGACTGGTCCGATCAAAGTCAACGGTTCGGAGTCACCTAGTGCAG”: the binding signal was 8730 fluorescence intensity (a.u.). On to “TTAGATTTTTCTTACAACCATTTGCATTGATTTTTTTTTTCGGAGTCACCTAGTGCAG”, for which the binding signal was 8960 fluorescence intensity (a.u.). As for “GGGGATTGGTTTGGTGTGGGTGTTTTGTGTGGGGATTGATCGGAGTCACCTAGTGCAG”, the binding signal is 28100 fluorescence intensity (a.u.). For “GAGCGCGCGCGTTGGGCGGGAGGGGTTTGGTTGGTGAGCGCGGAGTCACCTAGTGCAG”, the binding signal was 11800 fluorescence intensity (a.u.). In the case of “GGTGGTTCTGTGAGCCCGCGGGGTTGGGGTTGGGGCCTGGCGGAGTCACCTAGTGCAG”, the binding signal is 12900 fluorescence intensity (a.u.). For the sequence “ATATATATATATATATATATATATATATATAGTGGAATGACGGAGTCACCTAGTGCAG”, the binding signal was 12300 fluorescence intensity (a.u.).

For “TTGCTCACCAGAGCTACTACTACCGGTCTGTCACGCTCACCGGAGTCACCTAGTGCAG”, the binding signal is 9180 fluorescence intensity (a.u.). The value for “AAGTTACTTTTATTTTTTTCTAGTCAAACTACTTAGACTTCGGAGTCACCTAGTGCAG” was 8740 fluorescence intensity (a.u.); that for “GTTTGTTGCAGTTTGGTGTGTATGTTTGTTGCACTTTGATCGGAGTCACCTAGTGCAG” was 9920 fluorescence intensity (a.u.). For the sequence “GATGGCGTACCAAAGTACTGGTAAAAACATCTTCAGTTTTCGGAGTCACCTAGTGCAG”, the binding signal was 22300 fluorescence intensity (a.u.).

Take “GGATTTTAAGTTTTTACTTGCACTGTTTGACCATTCGTCTCGGAGTCACCTAGTGCAG”: the binding signal is 9200 fluorescence intensity (a.u.).

For the sequence “CGTCTTGTCTTGGCGTATGTTGGCTTGTATGTTGTTCCGTCGGAGTCACCTAGTGCAG”, the binding signal is 10500 fluorescence intensity (a.u.).

On to “GTAGATGTCGGGTGGGATGGTTTCAGGAAAAGAAACATGACGGAGTCACCTAGTGCAG”, for which the binding signal is 12800 fluorescence intensity (a.u.). The value for “GCTTCAAACTCGAGCTTCTACCAGTACCAGCTACCAGGTGCGGAGTCACCTAGTGCAG” was 8190 fluorescence intensity (a.u.); that for “TTGATTTTTTTAGCACATGTTTGACCGTTCGTCTTATTAACGGAGTCACCTAGTGCAG” was 13200 fluorescence intensity (a.u.); that for “ATTTCCCGTCCTTGTCCTAAATGAGTACTAATTTTGATTTCGGAGTCACCTAGTGCAG” was 10400 fluorescence intensity (a.u.). On to “GCAGCCCTCAATTTCTATGGCGATCGCCTCTGCTTCGTCGCGGAGTCACCTAGTGCAG”, for which the binding signal is 8440 fluorescence intensity (a.u.). Consider “GGCGGTGGCGGTGACGGTGGAGGTGGAGGCGGTGTGGCATCGGAGTCACCTAGTGCAG”, for which the binding signal is 8420 fluorescence intensity (a.u.).

“TAACTTAACGTGATTTTCCTGTATGGACCTTAATTATGTTCGGAGTCACCTAGTGCAG”: the binding signal is 8580 fluorescence intensity (a.u.).

For “TTCACACACGAGTAATTGCAGCCTTGCTTTCTCGAAAAAACGGAGTCACCTAGTGCAG”, the binding signal is 17100 fluorescence intensity (a.u.). The value for “TCCGTCCCTAAATATTTGACGCCGTTGACTTTTTAACACACGGAGTCACCTAGTGCAG” was 35700 fluorescence intensity (a.u.).

Consider “AGCGCGTCGCTTTCTTTCTTTCTTTCAGTTTTTTTTTTCCCGGAGTCACCTAGTGCAG”, for which the binding signal is 10500 fluorescence intensity (a.u.). Under “CTCCTCGGGCTAAAAGTGGTAATACGCGTTTCTCAAGCTTCGGAGTCACCTAGTGCAG” stands 9930 fluorescence intensity (a.u.); under “GTTCCAAAATTTTTCTTTAAACTTCCAACATTTTCATCACCGGAGTCACCTAGTGCAG”, 9190 fluorescence intensity (a.u.). Under “CCTCCTTTCCTAAATATTTGACGCCGTTGACTTTTTTAAACGGAGTCACCTAGTGCAG” stands 13500 fluorescence intensity (a.u.). Under “TTTTTTTATTTTTTTTGAAATATTTTTTGTTGGGTTTTTTCGGAGTCACCTAGTGCAG” stands 13100 fluorescence intensity (a.u.). On to “TCATTGTTCTCACTTCCTCGTCTTGAGCACTTGAGTCTCTCGGAGTCACCTAGTGCAG”, for which the binding signal was 8420 fluorescence intensity (a.u.).

“CAAACAGAGCACACCTTTTTCCAGGACATTTGTCAATATTCGGAGTCACCTAGTGCAG”: the binding signal was 9180 fluorescence intensity (a.u.). The value for “AGCCTTCCGGTGAACTCCGGCGACGGGCGGGTGTGGGGATCGGAGTCACCTAGTGCAG” was 11000 fluorescence intensity (a.u.).

Regarding “AACTCTTTCTGCCCACTTCCTCAACCCATGCTTATCTACCCGGAGTCACCTAGTGCAG”, the binding signal is 8240 fluorescence intensity (a.u.). With “TTTTGGGGATAGATTTGCGCTTTTGGTGGGTGGGTTTGGGCGGAGTCACCTAGTGCAG”, the binding signal is 14200 fluorescence intensity (a.u.). The value for “TATTACTACCTTCATATTTTAATGTATGACGCCGTTGACTCGGAGTCACCTAGTGCAG” was 11900 fluorescence intensity (a.u.). Under “TTTAACACATGTTTGACCGTTCGTCTTATTCAAAAACTTTCGGAGTCACCTAGTGCAG” stands 10900 fluorescence intensity (a.u.); under “CTAAATATTTGACGCCGTTGACTTTTTAAAACATGTTTGACGGAGTCACCTAGTGCAG”, 30500 fluorescence intensity (a.u.); under “CTTTTTATTACCGGTGTTTCGCTTTGGACCACCCTTCAACCGGAGTCACCTAGTGCAG”, 9170 fluorescence intensity (a.u.). The value for “GTTGCGGGGTGGGTGGTGGCGTTGCGGGAGGAGGAGGGAGCGGAGTCACCTAGTGCAG” was 23100 fluorescence intensity (a.u.); that for “GGTGGAGGAGGTGGGCGGGGAAAGCGGCGACGTGAGGCGGCGGAGTCACCTAGTGCAG” was 14400 fluorescence intensity (a.u.); that for “AAAAATATTTGACAGCGTTGACTTTTTAGTGCGTATTTGACGGAGTCACCTAGTGCAG” was 42800 fluorescence intensity (a.u.). In the case of “CGTGGGGTGGGATCGGAAGCAGTGGAGTTGTTTTTATTATCGGAGTCACCTAGTGCAG”, the binding signal is 16500 fluorescence intensity (a.u.). Turning to “GTTACCGAAGTTTTACTTTATACCATATGTACTCTATCTACGGAGTCACCTAGTGCAG”, the binding signal was 8060 fluorescence intensity (a.u.). The value for “ACTTGTCCTTGATCCTGCCCCACTTCGGATTGTCAATCGACGGAGTCACCTAGTGCAG” was 8730 fluorescence intensity (a.u.).
